Active and inactive are the calls of the source. Unless noted, no rule for the calls is given here.
Columns and labels:
[1] = compounds binding Alexa647 anti-His antibody – biochemical, small-molecule microarray, 635 nm fluorescence, artefact control for SMM control protein annotation, primary screen (AID 1128); conditions: higher = more signal;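 also: score merges feature fluorescence with signal-to-noise for each printed compound spot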
[2] = system: Human papillomavirus type 1a E7 protein (residues 1-88); assay: HPV1a E7 small-molecule binders, primary screen, biochemical, small-molecule microarray, residues 1-88, 635 nm (AID 1129); conditions: small-molecule microarray binding, fluorescence 635 nm; higher = more signal
[3] = biological target: Focal adhesion kinase 1 (Homo sapiens) (UniProt Q05397); assay: PTK2 protein binding on printed compound slides – biochemical, small-molecule microarray, 635/667 nm fluorescence, BSA, DTT, primary screen (AID 1130); conditions: 635 nm fluorescence, higher = more signal;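 also: composite of spot emission at 667 nm and signal to noise over triplicate slides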
Chain of Focal adhesion kinase 1 (Homo sapiens) (Q05397 whole entry, looked up): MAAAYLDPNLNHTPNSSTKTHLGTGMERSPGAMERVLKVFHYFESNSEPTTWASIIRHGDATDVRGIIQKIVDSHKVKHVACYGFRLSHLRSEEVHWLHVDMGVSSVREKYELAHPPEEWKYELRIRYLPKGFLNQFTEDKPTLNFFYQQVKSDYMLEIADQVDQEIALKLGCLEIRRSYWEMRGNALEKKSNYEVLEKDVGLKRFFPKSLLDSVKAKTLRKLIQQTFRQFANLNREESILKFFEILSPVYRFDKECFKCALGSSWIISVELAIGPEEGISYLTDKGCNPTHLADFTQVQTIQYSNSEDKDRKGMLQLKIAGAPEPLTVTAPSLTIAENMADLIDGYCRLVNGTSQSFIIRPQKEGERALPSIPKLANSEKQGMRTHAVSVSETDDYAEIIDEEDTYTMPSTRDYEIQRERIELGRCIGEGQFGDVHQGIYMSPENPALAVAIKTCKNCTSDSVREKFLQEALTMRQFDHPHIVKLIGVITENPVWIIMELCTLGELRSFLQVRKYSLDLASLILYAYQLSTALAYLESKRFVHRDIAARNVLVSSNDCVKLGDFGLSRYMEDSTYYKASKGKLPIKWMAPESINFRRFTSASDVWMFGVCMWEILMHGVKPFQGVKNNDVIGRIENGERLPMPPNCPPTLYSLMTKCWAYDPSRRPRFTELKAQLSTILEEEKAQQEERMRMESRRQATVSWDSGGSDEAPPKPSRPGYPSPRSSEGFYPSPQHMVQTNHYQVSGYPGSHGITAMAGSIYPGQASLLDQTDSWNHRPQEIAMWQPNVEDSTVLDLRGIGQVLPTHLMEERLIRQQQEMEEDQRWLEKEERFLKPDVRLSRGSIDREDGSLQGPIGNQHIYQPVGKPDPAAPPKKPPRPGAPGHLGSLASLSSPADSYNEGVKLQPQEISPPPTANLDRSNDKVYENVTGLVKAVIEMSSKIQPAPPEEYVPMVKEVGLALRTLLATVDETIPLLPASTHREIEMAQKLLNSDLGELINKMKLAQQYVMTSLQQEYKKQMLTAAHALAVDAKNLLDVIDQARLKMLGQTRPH

[4] = system: Fibrinogen (Alexa647-labelled); assay: Alexa647-fibrinogen binding to printed small molecules – biochemical, small-molecule microarray, 635/667 nm fluorescence, artefact control for SMM control-protein annotation, profiling panel (AID 1131); conditions: fibrinogen-A647 binding fluorescence, higher = more signal;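 also: z-score merges 667 nm fluorescence with per-spot signal-to-noise over triplicate slides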
[5] = biological target: Follistatin (Homo sapiens) (UniProt P19883); assay: FST protein binding to printed compounds – biochemical, small-molecule microarray, 635/667 nm fluorescence, primary screen (AID 1132); conditions: 635 nm fluorescence, higher = more signal
Chain of Follistatin (Homo sapiens) (P19883 whole entry, looked up): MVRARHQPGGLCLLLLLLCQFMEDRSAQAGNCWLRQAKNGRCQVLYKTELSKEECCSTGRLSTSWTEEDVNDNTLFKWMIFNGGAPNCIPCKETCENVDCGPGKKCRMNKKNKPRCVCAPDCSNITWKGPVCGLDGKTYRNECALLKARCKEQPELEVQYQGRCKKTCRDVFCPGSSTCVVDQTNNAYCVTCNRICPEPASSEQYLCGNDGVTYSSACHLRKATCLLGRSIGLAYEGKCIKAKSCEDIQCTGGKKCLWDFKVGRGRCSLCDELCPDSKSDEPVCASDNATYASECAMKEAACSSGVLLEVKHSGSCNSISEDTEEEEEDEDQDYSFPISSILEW

[6] = biological target: Fibroblast growth factor 2 (Homo sapiens) (UniProt P09038); assay: basic fibroblast growth factor binding to printed compounds – biochemical, small-molecule microarray, 635/667 nm fluorescence, primary screen (AID 1133); conditions: FGF2, fluorescence 635/667, higher = more signal
Chain of Fibroblast growth factor 2 (Homo sapiens) (P09038 whole entry, looked up): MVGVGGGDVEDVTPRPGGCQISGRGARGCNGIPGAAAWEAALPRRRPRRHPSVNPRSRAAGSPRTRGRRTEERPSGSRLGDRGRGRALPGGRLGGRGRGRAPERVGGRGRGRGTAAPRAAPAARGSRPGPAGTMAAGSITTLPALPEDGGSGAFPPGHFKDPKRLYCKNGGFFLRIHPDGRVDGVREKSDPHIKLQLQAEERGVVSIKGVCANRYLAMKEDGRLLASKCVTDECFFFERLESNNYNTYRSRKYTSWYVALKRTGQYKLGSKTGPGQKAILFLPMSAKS

[7] = JC-1 mitochondrial potential readout, lung cancer cells – cell-based, A549, JC-1 fluorescence, basal, 24 h, 100 nL, profiling panel (AID 1138); conditions: higher = more signal;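 also: A549 lung adenocarcinoma cells under basal conditions with no added stimulus; test concentration not given here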
[8] = system: Lefty1; assay: Lefty1 protein binding to printed compounds – biochemical, small-molecule microarray, 635/667 nm fluorescence, primary screen (AID 1139); conditions: fluorescence 635/667, higher = more signal
[9] = system: wheat germ agglutinin (Triticum aestivum), Alexa647-labelled; assay: Alexa647-WGA lectin binding to printed small molecules – biochemical, small-molecule microarray, 635/667 nm fluorescence, artefact control for SMM control-protein annotation, profiling panel (AID 1140); conditions: WGA-A647 binding, 635 nm fluorescence, higher = more signal;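 also: score merges 667 nm feature emission with signal to noise over triplicate slides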
[10] = biological target: Luciferin 4-monooxygenase (Photinus pyralis) (UniProt P08659); assay: inhibition of purified Photinus pyralis luciferase – biochemical, luminescence, purified enzyme, 2006 set, primary screen (AID 1141); conditions: purified firefly luciferase, SteadyGlo luminescence, 30 min; higher = more signal, called active from +8 up or from −8 down;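 also: cell-free assay with purified firefly luciferase at 100 ng per well in PBS; test concentration not given here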
Chain of Luciferin 4-monooxygenase (Photinus pyralis) (P08659 whole entry, looked up): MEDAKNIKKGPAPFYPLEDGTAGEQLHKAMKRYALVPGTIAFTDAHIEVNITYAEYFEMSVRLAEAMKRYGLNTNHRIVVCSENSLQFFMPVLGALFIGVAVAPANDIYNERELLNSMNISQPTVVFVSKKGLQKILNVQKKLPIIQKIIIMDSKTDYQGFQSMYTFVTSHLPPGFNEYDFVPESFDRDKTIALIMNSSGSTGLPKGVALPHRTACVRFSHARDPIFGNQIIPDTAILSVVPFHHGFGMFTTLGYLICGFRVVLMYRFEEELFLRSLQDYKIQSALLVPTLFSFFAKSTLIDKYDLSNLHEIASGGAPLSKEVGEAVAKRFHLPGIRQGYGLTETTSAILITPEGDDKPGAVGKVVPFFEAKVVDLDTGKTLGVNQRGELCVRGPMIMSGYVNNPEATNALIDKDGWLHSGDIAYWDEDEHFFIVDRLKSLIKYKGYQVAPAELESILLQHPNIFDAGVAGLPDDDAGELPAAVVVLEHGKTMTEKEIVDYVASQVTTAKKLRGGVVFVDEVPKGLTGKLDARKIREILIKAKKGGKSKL

[11] = system: Wnt5a (protein binding on small-molecule microarray); assay: small molecules binding Wnt5a protein – biophysical, small-molecule microarray, 635/667 nm fluorescence, primary screen (AID 1142); conditions: 635 nm fluorescence, higher = more signal;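 also: fluorescence read at 667 nm with signal to noise per printed feature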
[12] = ATP-based viability of Huh7 replicon cells – cell-based, CellTiter-Glo luminescence, basal, 48 h, cytotoxicity control for HCV replication inhibitor project, primary screen (AID 1143); conditions: higher = more signal, called active from +8 up or from −8 down;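 also: Huh7 hepatoma cells carrying a hepatitis C replication reporter with no stimulus; test concentration not given here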
[13] = Pseudomonas biofilm growth suppression – PAO1 strain, BacTiter-Glo luminescence, LB-PBS, primary screen (AID 1144); conditions: P. aeruginosa PAO1 biofilm, 12 h, higher = more signal
[14] = basal CRE-LacZ reporter activity in PC12 – cell-based, unstimulated, primary screen (AID 1145); conditions: no forskolin, luminescence, 4.5 h, higher = more signal, called active from +8 up or from −8 down
[15] = forskolin-driven CRE-LacZ activity in PC12 – cell-based, CRE-LacZ reporter, forskolin-stimulated, primary screen (AID 1146); conditions: luminescence, 4.5 h, higher = more signal, called active from +8 up or from −8 down;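 also: PC12 cells with 6xCRE LacZ reporter stimulated by forskolin 10 µM; beta-galactosidase reporter signal reflecting CREB driven transcription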
[16] = biological target: Streptavidin (Streptomyces avidinii) (UniProt P22629); assay: compounds binding control protein streptavidin – biophysical, small-molecule microarray, 635/667 nm fluorescence, artefact control for SMM compound annotation, primary screen (AID 1147); conditions: higher = more signal;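 also: signal reflects streptavidin binding to arrayed compounds as a control protein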
Chain of Streptavidin (Streptomyces avidinii) (P22629 whole entry, looked up): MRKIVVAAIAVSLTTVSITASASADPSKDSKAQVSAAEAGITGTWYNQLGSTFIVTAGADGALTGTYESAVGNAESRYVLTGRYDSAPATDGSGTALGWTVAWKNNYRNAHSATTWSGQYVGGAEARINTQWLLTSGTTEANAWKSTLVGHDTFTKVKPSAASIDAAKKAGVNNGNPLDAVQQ

[17] = probe aInhba binding on compound microarray – biochemical, small-molecule microarray, 635/667 nm fluorescence, primary screen (AID 1148); conditions: higher = more signal;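 also: score merges 667nm spot fluorescence with signal-to-noise for antibody binding to printed compounds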
[18] = biological target: Torsin-1A (Homo sapiens) (UniProt O14656); assay: TOR1A wild-type binding on microarray – cell lysate, small-molecule microarray, lysate, 635/667 nm, primary screen (AID 1149); conditions: COS7 hTOR1A-WT lysate, 635 nm fluorescence, higher = more signal
Chain of Torsin-1A (Homo sapiens) (O14656 whole entry, looked up): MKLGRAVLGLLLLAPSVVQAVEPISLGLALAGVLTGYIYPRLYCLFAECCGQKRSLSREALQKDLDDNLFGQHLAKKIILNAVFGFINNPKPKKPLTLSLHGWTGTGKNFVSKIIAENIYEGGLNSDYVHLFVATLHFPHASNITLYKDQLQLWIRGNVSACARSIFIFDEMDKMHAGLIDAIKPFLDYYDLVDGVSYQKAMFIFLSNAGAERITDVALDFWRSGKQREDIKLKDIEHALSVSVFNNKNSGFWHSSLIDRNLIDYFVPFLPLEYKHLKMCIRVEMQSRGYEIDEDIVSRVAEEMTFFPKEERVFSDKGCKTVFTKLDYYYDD

[19] = biological target: Torsin-1A (Homo sapiens) (UniProt O14656); assay: torsin A mutant lysate binding on microarrays – cell lysate, small-molecule microarray, COS7 lysate, 635/667 nm fluorescence, primary screen (AID 1150); conditions: COS7 hTOR1A mutant lysate, 635 nm fluorescence, higher = more signal;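 also: score pools 667 nm emission and signal to noise measuring lysate protein binding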
[20] = system: Sonic hedgehog protein (Shh); assay: Sonic hedgehog microarray binding compounds – biochemical, small-molecule microarray, 635/667 nm fluorescence, primary screen (AID 1151); conditions: 635 nm fluorescence, higher = more signal;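 also: Shh protein binding to compounds spotted on small-molecule microarray slides; score combines spot fluorescence intensity with signal-to-noise across triplicate slides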

| Structure (SMILES) | composite z-score [1] | composite z-score [2] | composite z-score [3] | composite z-score [4] | composite z-score [5] | composite z-score [6] | z-score [7] | composite z-score [8] | composite z-score [9] | z-score [10] | composite z-score [11] | z-score [12] | z-score [13] | z-score [14] | z-score [15] | composite z-score [16] | composite z-score [17] | composite z-score [18] | composite z-score [19] | composite z-score [20] |
| --- | --- | --- | --- | --- | --- | --- | --- | --- | --- | --- | --- | --- | --- | --- | --- | --- | --- | --- | --- | --- |
| COC(=O)[C@H](C)NC(=O)CCC1CC(OC(=O)NCc2cccc3ccccc23)CC2(CCCC(COC(=O)NCCc3ccccc3OC)O2)O1 (stereo not given in full) | 1.13 | 1.18 | 0.656 | 0.661 | 0.941 | 0.544 | -0.358 | 0.89 | 0.316 | 0.603 (inactive) | 0.259 | -0.701 (inactive) | 0.326 (inactive) | 0.556 (inactive) | 0.684 (inactive) | 0.759 | -0.0361 | 0.475 | 0.406 | 0.963 |
| CCN1C(=O)[C@H]2[C@H]3[C@H](O)[C@H](O)CC(=NOC[C@@H](O)[C@H]4O[C@@H]5OC(C)(C)O[C@@H]5[C@H]4O)[C@@H]3CC[C@H]2C1=O | -0.072 | -0.144 | -0.212 | -0.0432 | 0.387 | 0.383 | -0.548 | 0.0533 | -0.0038 | -0.819 (inactive) | -0.0165 | 0.297 (inactive) | 0.685 (inactive) | -0.975 (inactive) | -0.799 (inactive) | 0.245 | -0.246 | 0.382 | 0.205 | 0.374 |
| CCN1C(=O)[C@H]2[C@H]3[C@H](O)[C@H](O)CC(=NOCC[C@@H]4C=C[C@H](OC(C)=O)[C@@H](COC(C)=O)O4)[C@@H]3CC[C@H]2C1=O | 0.535 | 0.311 | 0.39 | 0.936 | 0.472 | 0.419 | -0.812 | 0.298 | 0.97 | 0.838 (inactive) | 0.0885 | -0.0735 (inactive) | 0.857 (inactive) | 0.0757 (inactive) | 0.313 (inactive) | -0.0034 | -0.109 | 0.014 | 0.296 | 0.55 |
| CCOC(=O)[C@H](Cc1ccccc1)NC(=O)CCC1CC(OC(=O)NCc2cccc3ccccc23)CC2(CCCC(COC(=O)NCC3CCCCC3)O2)O1 (stereo not given in full) | 1.05 | 1.06 | 0.289 | 0.923 | 0.421 | 0.754 | 0.624 | 0.826 | -0.264 | 0.632 (inactive) | 0.297 | -0.213 (inactive) | -0.441 (inactive) | -0.343 (inactive) | 0.895 (inactive) | 0.307 | 0.0155 | 0.156 | 0.224 | 0.955 |
| CC(CCN1CCCCc2nc(C)c(C)cc21)=NO[C@@H](C)c1cc(-c2c(C)cc(C)cc2C)no1 | -0.335 | -0.384 | 0.0796 | -0.317 | -0.673 | -0.682 | 1.91 | -0.315 | -0.547 | -1.49 (inactive) | -0.525 | -3.04 (inactive) | -0.425 (inactive) | 1.9 (inactive) | 1.02 (inactive) | -1.23 | -0.211 | -1.18 | -0.956 | -0.235 |
| C=CC[C@@H]1C=C[C@H](Oc2ccc(C)cc2)[C@@H](COC(=O)NCc2cccc3ccccc23)O1 | 1.21 | 0.703 | 0.433 | 0.216 | 0.285 | 0.07 | 1.34 | 0.574 | 0.115 | -0.0167 (inactive) | 0.243 | -2.06 (inactive) | -0.607 (inactive) | -0.527 (inactive) | -0.868 (inactive) | -0.142 | -0.156 | -0.0815 | -0.0604 | 0.701 |
| COC(=O)[C@@H]1CC[C@H](C)[C@@H](c2ccc(C)cc2)N1C(=O)c1ccc(C=NO[C@@H](C)c2cc(-c3c(C)cc(C)cc3C)no2)cc1 | -0.637 | 0.706 | 0.137 | 0.602 | 0.365 | 0.553 | 1.65 | 0.677 | 0.0859 | 0.195 (inactive) | 0.153 | -1.31 (inactive) | 0.209 (inactive) | -0.0591 (inactive) | -0.187 (inactive) | 0.152 | -0.0986 | 1.62 | 0.763 | 0.707 |
| C=CC[C@@H]1C=C[C@H](ON=C2C[C@@H](O)[C@@H](O)[C@@H]3[C@@H]4C(=O)N(CC)C(=O)[C@@H]4CC[C@@H]23)[C@@H](CO)O1 | -2.3 | -1.1 | 0.382 | -1.15 | -0.707 | 0.119 | -0.992 | 0.158 | -1.41 | 1.3 (inactive) | -0.123 | -2.05 (inactive) | -1.39 (inactive) | 2.83 (inactive) | -0.247 (inactive) | -0.816 | -0.104 | 0.862 | 0.337 | 0.652 |
| C=CC[C@@H]1C=C[C@H](ON=C(C)CCN2CCCCc3nc(C)c(C)cc32)[C@@H](CO)O1 | -0.833 | -0.0192 | 0.499 | 0.635 | 1.39 | 1.36 | 0.143 | 1.56 | 0.607 | 1.38 (inactive) | 0.291 | -1.25 (inactive) | 0.701 (inactive) | 1.72 (inactive) | 0.578 (inactive) | -0.208 | -0.179 | 2.03 | 1.52 | 2.05 |

From PubChem BioAssay
